Screens from PubChem BioAssay.
Rows were chosen to be rich in hits. Some 11% of all compounds tested hit in one or more screens of this group.
VDR inhibitor – Inhibitors of the vitamin D receptor (VDR): qHTS; VDR-SRC2-3 peptide fluorescence polarization, 2 h; Potency, µM, for inactives: max response, negative = inhibition, most hits filed as inhibitors; 400,000 compounds, 0.93% hits; AID 504847, 2011; also: % is scaled to controls: 0 for no effect and ±100 for the full control effect
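Fluorescence polarization assay measuring small-molecule disruption of VDR binding to the coregulator peptide SRC2-3. Compounds were pin-transferred (23 nl) into the reagent mix and incubated 2 h at room temperature before reading.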
G9a block – qHTS Assay for Inhibitors of Histone Lysine Methyltransferase G9a. G9a H3K9 monomethylation, AlphaScreen, 2 h. Histone-lysine N-methyltransferase EHMT2 (Homo sapiens), Q96KQ7. 350,000 compounds, 8.8% hits. AID 504332, 2011. Potency, µM (highest dose often 102 µM), inactives show at the top dose activity, negative = inhibition, usual class: inhibitors; also: % is scaled to controls: 0 for no effect and ±100 for the full control effect; nearly all actives have a fitted effect of over 75% in size
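Quantitative HTS format: methyltransferase activity on a biotin-tagged H3K9 peptide is measured by AlphaScreen, using a rabbit anti-monomethyl-H3K9 antibody with streptavidin donor and anti-IgG acceptor beads. Final levels are 20 nM enzyme, 500 nM peptide, 20 uM SAM; 2 h RT.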
PLK1 PBD inh – qHTS for Inhibitors of PLK1-PDB (polo-like kinase 1 - polo-box domain): Primary Screen; Serine/threonine-protein kinase PLK1 (Homo sapiens), P53350; Plk1 PBD binding of FITC phosphopeptide, fluorescence polarization; Potency, µM, inactives show max response, negative = inhibition, usual class: inhibitors; 360,000 compounds, 2.8% hits; AID 720504, 2013; also: series mostly up to about 57 µM; % is scaled to controls: 0 for no effect and ±100 for the full control effect; nearly all actives have a fitted effect of over 65% in size
HP1b chromo inh – HTS for Inhibitors of HP1-beta Chromodomain Interactions with Methylated Histone Tails. 390,000 compounds, 0.56% hits. AlphaScreen HP1-beta / biotin-H3K9me3 peptide binding. Potency, µM (doses to about 114 µM), for inactives: top-dose activity change, negative = inhibition, hits mostly inhibitors. Chromobox protein homolog 1 (Homo sapiens), P83916; also: nearly all actives have a fitted effect of over 70% in size
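Compound inhibition of the preformed complex between 50 nM HP1-beta and 50 nM biotinylated H3K9me3 peptide was read by AlphaScreen. Buffer was PBS pH 7.4 with 0.01% Tween-20. Incubations ran 30 min at room temperature, with 10 ug/mL donor/acceptor beads.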
JMJD2A Tudor inh – qHTS Assay for Inhibitors of JMJD2A-Tudor Domain; Lysine-specific demethylase 4A (Homo sapiens), O75164; AlphaScreen JMJD2A-Tudor / H3K4me3 peptide binding; 390,000 compounds, 4.4% hits; Potency, µM (doses to about 114 µM), for inactives: top-dose activity change, negative = inhibition, actives largely listed as inhibitors; also: % is scaled to controls: 0 for no effect and ±100 for the full control effect; nearly all actives have a fitted effect of over 50% in size
BAZ2B block – qHTS Assay for Inhibitors of BAZ2B | Bromodomain adjacent to zinc finger domain protein 2B (Homo sapiens), Q9UIF8 | AlphaScreen BAZ2B-H3K14Ac peptide displacement | Potency, µM (top dose mostly 114 µM), for the others: at the highest dose activity change, negative = inhibition, actives largely listed as inhibitors | 360,000 compounds, 4.4% hits | AID 504333, 2011; also: % is scaled to controls: 0 for no effect and ±100 for the full control effect; nearly all actives have a fitted effect of over 60% in size
Target sequence (Q9UIF8 whole entry, looked up, the tested form may be a part): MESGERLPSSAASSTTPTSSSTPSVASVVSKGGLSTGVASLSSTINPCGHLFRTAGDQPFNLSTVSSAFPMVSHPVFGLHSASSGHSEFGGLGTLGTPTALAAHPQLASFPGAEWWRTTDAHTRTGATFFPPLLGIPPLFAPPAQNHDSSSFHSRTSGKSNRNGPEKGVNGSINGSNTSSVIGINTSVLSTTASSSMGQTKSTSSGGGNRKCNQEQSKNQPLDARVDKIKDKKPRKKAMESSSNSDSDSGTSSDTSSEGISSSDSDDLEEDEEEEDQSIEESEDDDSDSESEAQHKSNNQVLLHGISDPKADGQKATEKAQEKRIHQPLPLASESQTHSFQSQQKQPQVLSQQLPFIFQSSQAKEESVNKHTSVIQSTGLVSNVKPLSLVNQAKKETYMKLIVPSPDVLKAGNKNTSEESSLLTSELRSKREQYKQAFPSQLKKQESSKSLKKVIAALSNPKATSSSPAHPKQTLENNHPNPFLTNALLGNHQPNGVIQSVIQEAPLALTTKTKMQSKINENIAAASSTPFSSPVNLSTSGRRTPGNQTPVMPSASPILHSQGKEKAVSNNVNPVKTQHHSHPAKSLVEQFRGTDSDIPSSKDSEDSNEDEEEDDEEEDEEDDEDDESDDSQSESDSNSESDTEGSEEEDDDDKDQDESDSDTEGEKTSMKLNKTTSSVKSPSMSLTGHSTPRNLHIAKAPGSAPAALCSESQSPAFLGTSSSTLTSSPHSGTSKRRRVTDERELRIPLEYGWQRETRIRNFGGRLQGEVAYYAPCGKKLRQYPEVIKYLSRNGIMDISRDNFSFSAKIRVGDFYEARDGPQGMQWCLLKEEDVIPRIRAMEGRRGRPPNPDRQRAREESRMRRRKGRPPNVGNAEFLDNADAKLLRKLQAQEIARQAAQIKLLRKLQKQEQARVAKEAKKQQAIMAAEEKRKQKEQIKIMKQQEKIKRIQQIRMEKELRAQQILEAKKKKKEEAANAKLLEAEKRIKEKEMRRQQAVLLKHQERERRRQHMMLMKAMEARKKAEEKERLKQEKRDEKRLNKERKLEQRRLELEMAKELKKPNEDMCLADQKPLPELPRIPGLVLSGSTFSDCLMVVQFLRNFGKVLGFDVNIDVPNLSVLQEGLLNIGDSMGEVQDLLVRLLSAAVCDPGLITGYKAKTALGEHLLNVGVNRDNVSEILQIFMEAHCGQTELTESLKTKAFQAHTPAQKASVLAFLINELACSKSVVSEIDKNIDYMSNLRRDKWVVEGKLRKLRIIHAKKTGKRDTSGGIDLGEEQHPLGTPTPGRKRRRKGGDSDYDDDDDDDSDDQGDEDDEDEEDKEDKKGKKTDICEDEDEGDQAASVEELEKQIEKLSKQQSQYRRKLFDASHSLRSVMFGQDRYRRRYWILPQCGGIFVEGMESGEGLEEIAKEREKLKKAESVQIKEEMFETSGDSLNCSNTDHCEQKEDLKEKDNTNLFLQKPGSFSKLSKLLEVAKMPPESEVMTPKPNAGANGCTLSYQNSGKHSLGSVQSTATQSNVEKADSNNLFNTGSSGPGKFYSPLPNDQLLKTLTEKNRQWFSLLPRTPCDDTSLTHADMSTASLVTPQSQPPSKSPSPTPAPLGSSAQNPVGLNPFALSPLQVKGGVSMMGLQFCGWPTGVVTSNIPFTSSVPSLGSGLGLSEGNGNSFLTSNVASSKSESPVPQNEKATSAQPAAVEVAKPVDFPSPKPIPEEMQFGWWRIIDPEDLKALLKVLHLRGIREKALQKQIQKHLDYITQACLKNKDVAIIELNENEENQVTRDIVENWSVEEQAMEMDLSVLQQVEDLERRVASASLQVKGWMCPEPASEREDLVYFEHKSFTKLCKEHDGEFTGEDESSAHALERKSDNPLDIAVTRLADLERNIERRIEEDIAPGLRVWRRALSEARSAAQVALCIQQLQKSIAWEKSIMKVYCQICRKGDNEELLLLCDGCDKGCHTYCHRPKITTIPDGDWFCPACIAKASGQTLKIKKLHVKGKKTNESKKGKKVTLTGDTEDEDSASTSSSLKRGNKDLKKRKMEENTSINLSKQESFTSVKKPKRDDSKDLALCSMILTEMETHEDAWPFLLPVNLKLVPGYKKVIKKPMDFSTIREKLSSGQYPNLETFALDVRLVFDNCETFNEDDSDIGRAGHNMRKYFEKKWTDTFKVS
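BAZ2B (50 nM) with biotin-H3(5-23)K14Ac peptide (50 nM) in PBS pH 7.4, 0.01% Tween-20, preformed 30 min, then compound 30 min at room temperature; top concentration 110uM. AlphaScreen streptavidin donor/nickel chelate acceptor beads (10 ug/mL final), 20 min dark, signal read.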
The depositor's hits bear a star; u = inconclusive; x = no result given; [ ] = remark or other dose. Calls follow the shape of the dose curve; as a rule, active = well fitted curve in the direction sought with a large enough effect; inconclusive = small, poorly fitted or top-dose-only effect, or another doubt; inactive = no such curve, though single readings can be large; an effect the other way counts as inactive or inconclusive. Potency is read from the fitted curve at half-maximal effect.

SMILES	VDR inhibitor	G9a block	PLK1 PBD inh	HP1b chromo inh	JMJD2A Tudor inh	BAZ2B block
O=C(Nc1ccc(NC(=O)c2ccco2)cc1)c1cnccn1	4%	10%[59 µM]	-3%	21%	-12%	27%
Cc1nc2cnc(Oc3cccc(Cl)c3)nc2n(C[C@H]2CCCO2)c1=O	4%	-22%[12.7 µM]	x	x	x	x
Cc1ccc2c(=O)c(C(=O)c3ccc(F)cc3)cn(CC(=O)NCc3ccco3)c2n1	-3%	50µM*	-15%	-3%	u	50µM*
CN(C)CCn1nnnc1SCC1=C(C(=O)O)N2C(=O)[C@@H](NC(=O)Cc3csc(N)n3)[C@H]2SC1	-3%	16µM*	u	29%	56µM*	50µM*
S=C(NCCCN(Cc1ccc(Cl)cc1)c1ccc(-c2ccccc2)cn1)NCCCN(Cc1ccc(Cl)cc1)c1ccc(-c2ccccc2)cn1	-17%	x	x	-7%	u	x
Cc1nnc(SCC2=C(C(=O)O)N3C(=O)C(NC(=O)Cn4nc(C(F)F)cc4C)C3SC2)s1 (stereo unspecified)	-36%	14µM*	u	10%	25µM*	50µM*
Cc1ccc([N+](=O)[O-])c(OCCN2CCc3ccccc3C2)c1	9%	10µM*	-7%	u	20µM*	50µM*
COc1ccc(/C=N/NC(=O)Cc2ccc(Cl)cc2)cc1OC	-10%	30%[59 µM]	-7%	24%	-7%	-6%
CCN(CC)C(=O)C1=C(C)N(CCCOC)C(=O)C(CC(=O)NCCN2CCOCC2)C1 (stereo unspecified)	x	x	-17%	x	x	x
COc1ccc(CNC(=O)COCc2cc(-c3cccs3)on2)cc1	9%	-1%[59 µM]	x	24%	2%	-1%
COC(=O)c1ccccc1NC(=O)CNc1cc(OC)c(OC)cc1C	-27%	20µM*	-7%	-23%	u	45µM*
COc1cc2c(cc1OC)C1=C(C#N)CN(C3CCCCC3)CN1CC2	-16%	45µM*	-5%	14%	u	u
COc1ccc2c(c1OC)C(=O)OC2Nc1nc(-c2cc3ccccc3oc2=O)cs1 (stereo unspecified)	-24%	u	-13%	37%	5%	17%
CCOCC(=O)Nc1nnc(COC)s1	-10%	19%[59 µM]	-1%	7%	-20%	2%
O=C1CC(N2CCN(c3ccccc3O)CC2)C(=O)N1Cc1ccccc1 (stereo unspecified)	10%	-24%	-6%	28%	-17%	-20%
N#Cc1cccc(NC(=O)N2CCCC3(CCN(S(=O)(=O)c4ccccc4)CC3)C2)c1	-4%	-5%[12.7 µM]	x	x	x	x
Cn1c(N)c(C(=O)CSc2nn(-c3ccccc3)c(=S)s2)c(=O)n(C)c1=O	6%	50µM*	-9%	11%	-21%	0%
COc1cc(CN2CCNC(=O)C2CC(=O)NCCC2=CCCCC2)cc(OC)c1 (stereo unspecified)	6%	50µM*	-22%	28%	-17%	-24%
COc1ccccc1-n1c(-c2cn(C)nc2C)n[nH]c1=S	-6%	7.1µM*	-4%	15%	22µM*	-1%
Cc1cc(C([O-])=C(C(=S)Nc2ccc(F)cc2)[n+]2ccccc2)c(C)n1-c1ccc(F)cc1	-15%	x	-4%	50µM*	x	x
COc1ccc(N2CCN(C(=O)Nc3ccccc3Cl)CC2)cc1	3%	u	0%	1%	-22%	-16%
Cc1ccc(N2CC(NC(=O)c3cccc(Cl)c3)CC2=O)cc1C (stereo unspecified)	18%	-45%[59 µM]	x	22%	-18%	1%
CC(Sc1nc2ccccc2c(=O)[nH]1)C(=O)O (stereo unspecified)	0%	3.2µM*	2%	13%	-8%	-7%
Cc1cccc(N(C)C(=O)CCS(=O)(=O)c2ccc3c(c2)oc(=O)n3C)c1	5%	2.8µM*	x	0%	-22%	0%[57.1 µM]
Cc1ccc(-n2nc(C)c(=O)c(-c3ccccc3)c2NC(=O)c2cccs2)cc1	-14%	6%	-2%	45%	4%	3%
SMILES	VDR inhibitor	G9a block	PLK1 PBD inh	HP1b chromo inh	JMJD2A Tudor inh	BAZ2B block
Nc1c(C(=O)c2ccccc2)sc2nsc(SCCN3CCOCC3)c12	14%	x	3%	54%	-19%	-16%
CC1CCN(S(=O)(=O)c2ccc3c(c2)N(CC(=O)O)C(=O)CO3)CC1	15%	-18%[59 µM]	x	32%	-26%	1%
O=C(CSc1nc2ccccc2[nH]1)c1ccc(Cl)s1	-1%	u	-14%	2%	-18%	-3%
O=C(NCCCN1CCCCC1)c1cc(Sc2ccc(Cl)cc2)nc2ccccc12	3%	-5%[59 µM]	x	12%	-22%	-10%
CCOC(=O)c1c(/N=C/N(C)C)sc(/C=N/Nc2ccccc2)c1-c1ccc(Cl)cc1	u	u	30µM*	-5%	u	-6%
CC(NC(=O)CN(c1cccc(C(F)(F)F)c1)S(C)(=O)=O)c1ccccc1 (stereo unspecified)	-2%	u	-6%	36%	-8%	0%
COc1ccccc1NS(=O)(=O)c1ccc(C(=O)N2CCCCCC2)cc1	3%	x	-4%	16%	-10%	x
O=C(CNC(=O)c1cccs1)Nc1ncccc1O	-7%	10%	-2%	15%	-12%	56µM*
CCSc1nc2c(c(=O)[nH]c(=O)n2C)n1CC(O)COc1ccccc1 (stereo unspecified)	-14%	9%	5%	48%	-14%	x
COc1ccc(C2Nc3ccccc3C(=O)N2Cc2ccccc2)cc1COc1ccc(Cl)cc1 (stereo unspecified)	x	x	x	x	-3%	x
Cc1cc(S(=O)(=O)N(Cc2ccccn2)Cc2ccco2)ccc1-n1cnnn1	8%	25µM*	-15%	11%	-27%	u
Cc1[nH]c2ccccc2c1C(=O)CN1CCN(c2ccc(Cl)cc2)CC1	-14%	5%	u	3%	-29%	-12%
CCOC(=O)CSc1nc2c(sc(=S)n2-c2ccccc2)c(=O)n1-c1ccc(OC)cc1OC	u	1.6µM*	4.7µM*	u	u	-34%
O=C(/C=C/c1ccc([N+](=O)[O-])cc1)c1ccccc(=O)c1O	25µM*	x	-30%	u	u	x
Cc1ccc(N2CCN(c3nc4c(S(=O)(=O)c5ccc(C)c(C)c5)nnn4c4ccccc34)CC2)c(C)c1	17%	-7%[59 µM]	x	12%	-9%	0%
Cc1c(NS(=O)(=O)c2cc(C(=O)NCCN(C)C)ccc2Cl)c(=O)n(-c2ccccc2)n1C	-7%	u	-2%	10%	u	79µM*
